Active and inactive are the calls of the source. The rule behind the calls is not given here.
Target: Serine/threonine-protein kinase pim-1 (Homo sapiens) (UniProt P11309)
Assay: compound-induced PIM1 thermal stabilization – biophysical, human, melting temperature shift (AID 393)
Details: Thermal shift assay, stronger effect = higher value; at 10 µM, protein 2 µM, buffer 10 mM PIPES, pH 6.5, NaCl 150 mM unless noted

Sequence of Serine/threonine-protein kinase pim-1 (Homo sapiens) (P11309 whole entry, looked up): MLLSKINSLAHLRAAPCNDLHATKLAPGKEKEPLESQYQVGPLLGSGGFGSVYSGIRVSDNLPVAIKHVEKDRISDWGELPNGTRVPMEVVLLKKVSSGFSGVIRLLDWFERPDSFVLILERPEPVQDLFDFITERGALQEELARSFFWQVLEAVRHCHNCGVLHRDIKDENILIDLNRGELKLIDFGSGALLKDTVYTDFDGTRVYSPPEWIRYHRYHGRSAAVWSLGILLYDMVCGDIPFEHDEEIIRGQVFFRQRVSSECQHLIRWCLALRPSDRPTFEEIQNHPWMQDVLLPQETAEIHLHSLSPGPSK

Row | SMILES | Tm shift
1 | COCCNc1ccc2ncc(-c3cccc(C(C)=O)c3)n2n1 | 4.92 Celsius (active)
2 | NCCCn1cc(C2=C(c3c[nH]c4ccccc34)C(=O)NC2=O)c2ccccc21 | 9 Celsius [at 10 µM, protein 2 µM, buffer 10 mM Na Citrate, pH 6.5, NaCl 150 mM] (active)
3 | CCn1c(O)c(C2=NC(=S)NC2=O)c2ccccc21 | 3.12 Celsius (active)
4 | CC(C)[C@@H](CO)Nc1ccc2ncc(-c3cccc(Cl)c3)n2n1 | 6.86 Celsius (active)
5 | Nc1ccc(-c2cnn3ccc(Nc4cccc(Cl)c4)nc23)cc1 | 6.84 Celsius (active)
6 | CC(=O)c1cccc(-c2cnc3ccc(N[C@H](CO)C(C)C)nn23)c1 | 7.4 Celsius (active)
7 | O=C1c2ccccc2-c2n[nH]c3cccc1c23 | 4.2 Celsius [at 10 µM, protein 2 µM, buffer 10 mM Na Citrate, pH 6.5, NaCl 150 mM] (active)
8 | CCCCc1c(-c2ccc(O)cc2)[nH]c2nccnc12 | 4 Celsius [at 10 µM, protein 2 µM, buffer 10 mM Na Citrate, pH 6.5, NaCl 150 mM] (active)
9 | CCC(CO)Nc1ccc2ncc(-c3cccc(CO)c3)n2n1 (stereo unspecified) | 3.17 Celsius (active)
10 | CC(C)[C@@H](CO)Nc1ccc2ncc(-c3cccc(O)c3)n2n1 | 3.61 Celsius (active)
11 | Oc1cc(O)cc(/C=C/c2ccc(O)c(O)c2)c1 | 3.2 Celsius [at 10 µM, protein 2 µM, buffer 10 mM Na Citrate, pH 6.5, NaCl 150 mM] (active)
12 | O=Nc1c(-c2c(O)[nH]c3ccc(S(O)(O)O)cc23)[nH]c2ccccc12 | 4.2 Celsius [at 10 µM, protein 2 µM, buffer 10 mM Na Citrate, pH 6.5, NaCl 150 mM] (active)
13 | CC(C)[C@@H](CO)Nc1ccc2ncc(-c3cccc(OC(F)(F)F)c3)n2n1 | 8.65 Celsius (active)
14 | CC(=O)c1cccc(-c2cnc3ccc(NC4CCOCC4)nn23)c1 | 5.71 Celsius (active)
15 | OCC(O)CCO/N=C1/C(c2c(O)[nH]c3ccccc23)=Nc2ccccc21 (stereo unspecified) | 4.1 Celsius [at 10 µM, protein 2 µM, buffer 10 mM Na Citrate, pH 6.5, NaCl 150 mM] (active)
16 | CNC(=O)c1cc(Oc2ccc(NC(=O)Nc3ccc(C)c(C(F)(F)F)c3)cc2)ccn1 | 3.1 Celsius [at 10 µM, protein 2 µM, buffer 10 mM Na Citrate, pH 6.5, NaCl 150 mM] (active)

Row | SMILES | Tm shift
17 | O=C1NCc2c1c1c3ccccc3[nH]c1c1[nH]c3ccccc3c21 | 7.8 Celsius [at 10 µM, protein 2 µM, buffer 10 mM Na Citrate, pH 6.5, NaCl 150 mM] (active)
18 | N=C(N)SCCCn1cc(C2=C(c3c[nH]c4ccccc34)C(=O)NC2=O)c2ccccc21 | 10.7 Celsius [at 10 µM, protein 2 µM, buffer 10 mM Na Citrate, pH 6.5, NaCl 150 mM] (active)
19 | FC(F)(F)Oc1cccc(-c2cnc3ccc(NCC4CC4)nn23)c1 | 7.73 Celsius (active)
20 | c1ccc(-c2cnc3ccc(NCc4ccco4)nn23)cc1 | 3.07 Celsius [at 5 µM, protein 1 µM, buffer 10 mM HEPES] (active)
21 | O=C1NC(=O)c2c1c1c3ccccc3[nH]c1c1[nH]c3cc(Br)ccc3c21 | 7.64 Celsius (active)
22 | O=c1cc(-c2ccc(O)cc2)oc2cc(O)cc(O)c12 | 3.4 Celsius [at 10 µM, protein 2 µM, buffer 10 mM Na Citrate, pH 6.5, NaCl 150 mM] (active)
23 | Nc1ccc(-c2cnc3ccc(NC4CCOCC4)nn23)cc1 | 4.71 Celsius (active)
24 | CCOc1c(Br)ccc2c1sc1nc[nH]c(=O)c12 | 3.5 Celsius (active)
25 | CC(C)(C)c1nc2c3cc[nH]c(=O)c3c3cc(F)ccc3c2[nH]1 | 4.9 Celsius [at 10 µM, protein 2 µM, buffer 10 mM Na Citrate, pH 6.5, NaCl 150 mM] (active)
26 | COCCNc1ccc2ncc(-c3cccc(Cl)c3)n2n1 | 6.33 Celsius (active)
27 | COC(=O)c1cnc2oc3ccc(O)cc3c2c1-c1ccccc1 | 6.2 Celsius [at 10 µM, protein 2 µM, buffer 10 mM Na Citrate, pH 6.5, NaCl 150 mM] (active)
28 | CC(O)(O)C1(O)C[C@@H]2O[C@@]1(C)n1c3ccccc3c3c4c(c5c6ccccc6n2c5c31)C(=O)NC4 (stereo partly specified) | 4.3 Celsius [at 10 µM, protein 2 µM, buffer 10 mM Na Citrate, pH 6.5, NaCl 150 mM] (active)
29 | O=C1NC(=O)C(c2c[nH]c3ccccc23)=C1c1c[nH]c2ccccc12 | 5.8 Celsius [at 10 µM, protein 2 µM, buffer 10 mM Na Citrate, pH 6.5, NaCl 150 mM] (active)
30 | COc1cc(/C=C/C(=O)CC(=O)/C=C/c2ccc(O)c(OC)c2)ccc1O | 4.2 Celsius [at 10 µM, protein 2 µM, buffer 10 mM Na Citrate, pH 6.5, NaCl 150 mM] (active)
31 | CCC(CO)Nc1ccc2ncc(-c3ccc(C(=O)O)cc3)n2n1 (stereo unspecified) | 5.19 Celsius (active)

From PubChem BioAssay AID393 (SGCOxCompounds, 2006)
